Compounds without any hit were thinned out: in the full panel of roughly 83,000, 20% have a hit.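 Interpretation: 100, growth as untreated; towards 0, rising growth inhibition; 0, no net growth; 0 to -100, cell death. Compounds scoring below 10 were considered active.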 The source made the active and inactive calls.

The first experiment relates to MCF7 breast. The experiment is described as follows: NCI-60 one-dose screen, 48 h (100 = growth as untreated, 0 = no growth, -100 = all killed). The note with it: 10 µM unless noted.
In the case of `COc1ccccc1S(=O)Nc1ccccc1` (centres undefined), the growth is 95.1% (inactive).

Consider `O=C(C[n+]1ccn(CC(OCc2ccc(Cl)cc2Cl)c2ccc(Cl)cc2Cl)c1)c1ccc(F)cc1` (centres undefined), for which the growth is -84% (active).

For `C=C(C)[C@@H]1CC[C@]2(C(=O)NCCNCCNCCN)CC[C@]3(C)[C@H](CC[C@@H]4[C@@]5(C)CC[C@H](O)C(C)(C)[C@@H]5CC[C@]43C)[C@@H]12`, the growth is -60.5% [100 µM] (active).

`CCOC(=O)c1c[nH]c2cc(OCC3CC3)c(OCC3CC3)cc2c1=O`: the growth was 104% (inactive).

For `O=[N+]([O-])c1cc([N+](=O)[O-])c(NN=C(c2ccc(O)cc2)c2ccc(O)cc2)cc1Cl`, the growth is -65.4% (active).

As for `Cc1ccc(Cn2c(O)c(N=NC(=O)c3ccc(S(N)(=O)=O)cc3)c3ccccc32)cc1`, the growth was 95% (inactive).

For the compound `CCN(CC)CCCCCCNc1cccc2cc(Br)cnc12`, the growth is 109% (inactive).

Consider `CCN(CCNc1ccc(C)c2sc3cc(Cl)ccc3c(=O)c12)CC(C)O` (centres undefined), for which the growth was 36.7% (inactive).

With `COc1cc2c(c(OC)c1OC)-c1cc(I)c(O)cc1[C@@H](NC(C)=O)CC2`, the growth was 12.5% (inactive).

Take `CCNC(=O)N1CCc2c(Cl)c3c(c(OC)c2[C@@H]1[C@H]1OCc2c1ccc(OC)c2OC)OCCO3`: the growth was 16.1% (inactive).

As to `O=C(Nc1ccccc1)Nc1ccc(C(=O)/C=C/c2ccc(N3CCCC3)cc2)cc1`, the growth was 66% (inactive).

As to `CC(C)(C)c1cc(C(=O)Nc2ccccc2C(=O)NCCN)cc(C(C)(C)C)c1`, the growth was -63.1% (active).

Turning to `O=S(=O)(/N=c1/n(-c2ccccc2)nc2n1CCN2C1=NCCN1)c1ccc(-c2ccccc2)cc1`, the growth is 97.8% (inactive).

For the compound `Brc1ccc(-c2nnc3c4[nH]ccc4ncn23)cc1`, the growth was 75.8% (inactive).

In the case of `Cc1ccc(NCCN2CCCCC2)c2c(=O)c3ccccc3sc12`, the growth is -3.15% (active).

As to `CCCCCCSc1ncnc2nc[nH]c12`, the growth was 94.6% (inactive).

With `COc1ccc(CC(C#N)c2ccc(Cl)cc2)cc1` (centres undefined), the growth is 75% (inactive).

`CC(C)[C@H]1CCC2=C3CC[C@]45OC(=O)[C@@]6(CCC(C)(C)C[C@H]64)CC[C@@]5(C)[C@]3(C)CC[C@@]21C`: the growth was 61.2% [100 µM] (inactive).

As to `O=C(N=c1n(-c2ccccc2)nc2n1CCN2C1=NCCN1)c1ccc(Cl)cc1`, the growth was 86.4% (inactive).

On to `CNc1cc(C(=O)O)nc(NC)n1`, for which the growth is 99.4% (inactive).

As for `O=C(O)CSCc1nnc2n(Cc3ccccc3)c(=O)c3c4c(sc3n12)CCCC4`, the growth is 110% (inactive).

In the case of `CCCCCCCCCCCCNC(=S)N/N=C/c1ccccc1O`, the growth is 51% (inactive).

Take `COc1ncc(-c2ccc3nccc(C#CCCCCC(=O)NO)c3c2)cc1NS(=O)(=O)c1ccc(F)cc1F`: the growth is 2.33% (active).

For `O=C(NCc1ccccc1)C(Cl)Cl`, the growth was 90.1% (inactive).

Regarding `C=C(C)[C@@H]1CC[C@]2(COCCCN)CC[C@]3(C)[C@H](CC[C@@H]4[C@@](C)(CCCNCCCN)[C@H](C(=C)C)CC[C@]43C)[C@@H]12`, the growth was -47.9% [100 µM] (active).

As to `C=C(C)[C@@H]1CC[C@]2(C(=O)N3CCN(C)CC3)CC[C@]3(C)[C@H](CC[C@@H]4[C@@]5(C)C/C(=C/c6ccncc6)[C@H](O)C(C)(C)[C@@H]5CC[C@]43C)[C@@H]12`, the growth was -60.6% [100 µM] (active).

For the compound `COc1cc2c(c(OC)c1OC)-c1ccc(NNC(N)=S)c(=O)cc1[C@@H](NC(C)=O)CC2`, the growth is 10.1% (inactive).

As to `O=C(Oc1ccc(Cl)cc1[N+](=O)[O-])Oc1ccc(Cl)cc1[N+](=O)[O-]`, the growth is 103% (inactive).

Regarding `COCc1nc2ccccc2[nH]1`, the growth was 88.7% (inactive).

Consider `CCOC(=O)n1cc(C2=C(c3ccc(OC)c(OC)c3)COC2=O)c2ccccc21`, for which the growth is 14.9% (inactive).

As to `CC(=O)Nc1ccc2nc3ccc(NC(C)=O)cc3[n+](-c3ccccc3)c2c1`, the growth is 73.1% (inactive).

In the case of `C=C(C)[C@@H]1CC[C@]2(C(N)=O)CC[C@]3(C)[C@H](CC[C@@H]4[C@@]5(C)C/C(=C/c6cccnc6)[C@H](O)C(C)(C)[C@@H]5CC[C@]43C)[C@@H]12`, the growth is 11.3% [100 µM] (inactive).

As to `CC(C)(C)OC(=O)N1C=C/C(=C\Cn2cc(-c3ccccc3)nn2)CC1`, the growth was 65.5% (inactive).

As to `COc1ccc2c(c1)c(-c1noc(C(=O)c3cn(C)c4ncc(Br)cc34)n1)cn2C`, the growth is 79.9% (inactive).

As to `COc1cccc(-c2[nH]c(=S)ncc2C(=O)c2ccccc2)c1`, the growth was 69.8% (inactive).

On to `COc1cc(C)cc2oc3oc(=N)c(C(=O)c4ccccc4)cc3c(=O)c12`, for which the growth was 96.2% (inactive).

Take `COc1cc(/C=C/C(=O)/C=C/c2ccc(-n3ccnc3C)cc2)ccc1O`: the growth is 4.86% (active).

The subject of the next experiment is HCT-116 colon. The experiment is described as above. The note with it: 10 µM unless noted.
In the case of `COc1ccccc1S(=O)Nc1ccccc1` (centres undefined), the growth was 115% (inactive).

Regarding `O=C(C[n+]1ccn(CC(OCc2ccc(Cl)cc2Cl)c2ccc(Cl)cc2Cl)c1)c1ccc(F)cc1` (centres undefined), the growth is -97.1% (active).

Take `C=C(C)[C@@H]1CC[C@]2(C(=O)NCCNCCNCCN)CC[C@]3(C)[C@H](CC[C@@H]4[C@@]5(C)CC[C@H](O)C(C)(C)[C@@H]5CC[C@]43C)[C@@H]12`: the growth is -26.5% [100 µM] (active).

In the case of `CCOC(=O)c1c[nH]c2cc(OCC3CC3)c(OCC3CC3)cc2c1=O`, the growth was 111% (inactive).

Regarding `O=[N+]([O-])c1cc([N+](=O)[O-])c(NN=C(c2ccc(O)cc2)c2ccc(O)cc2)cc1Cl`, the growth is -91.1% (active).

In the case of `Cc1ccc(Cn2c(O)c(N=NC(=O)c3ccc(S(N)(=O)=O)cc3)c3ccccc32)cc1`, the growth is 102% (inactive).

`CCN(CC)CCCCCCNc1cccc2cc(Br)cnc12`: the growth is 72.2% (inactive).

Turning to `CCN(CCNc1ccc(C)c2sc3cc(Cl)ccc3c(=O)c12)CC(C)O` (centres undefined), the growth is 9.99% (active).

Turning to `COc1cc2c(c(OC)c1OC)-c1cc(I)c(O)cc1[C@@H](NC(C)=O)CC2`, the growth is 11.9% (inactive).

As to `CCNC(=O)N1CCc2c(Cl)c3c(c(OC)c2[C@@H]1[C@H]1OCc2c1ccc(OC)c2OC)OCCO3`, the growth is 18.2% (inactive).

Turning to `O=C(Nc1ccccc1)Nc1ccc(C(=O)/C=C/c2ccc(N3CCCC3)cc2)cc1`, the growth is 52.9% (inactive).

On to `CC(C)(C)c1cc(C(=O)Nc2ccccc2C(=O)NCCN)cc(C(C)(C)C)c1`, for which the growth was -94.7% (active).

Regarding `O=S(=O)(/N=c1/n(-c2ccccc2)nc2n1CCN2C1=NCCN1)c1ccc(-c2ccccc2)cc1`, the growth is 95.6% (inactive).

Turning to `Brc1ccc(-c2nnc3c4[nH]ccc4ncn23)cc1`, the growth is 86.4% (inactive).

As for `Cc1ccc(NCCN2CCCCC2)c2c(=O)c3ccccc3sc12`, the growth was 18% (inactive).

Turning to `CCCCCCSc1ncnc2nc[nH]c12`, the growth was 85.1% (inactive).

For `COc1ccc(CC(C#N)c2ccc(Cl)cc2)cc1` (centres undefined), the growth was 72.4% (inactive).

For the compound `CC(C)[C@H]1CCC2=C3CC[C@]45OC(=O)[C@@]6(CCC(C)(C)C[C@H]64)CC[C@@]5(C)[C@]3(C)CC[C@@]21C`, the growth is 51.6% [100 µM] (inactive).

Turning to `O=C(N=c1n(-c2ccccc2)nc2n1CCN2C1=NCCN1)c1ccc(Cl)cc1`, the growth was 103% (inactive).

Turning to `CNc1cc(C(=O)O)nc(NC)n1`, the growth was 104% (inactive).

Regarding `O=C(O)CSCc1nnc2n(Cc3ccccc3)c(=O)c3c4c(sc3n12)CCCC4`, the growth is 144% (inactive).

On to `CCCCCCCCCCCCNC(=S)N/N=C/c1ccccc1O`, for which the growth was 62.2% (inactive).

On to `COc1ncc(-c2ccc3nccc(C#CCCCCC(=O)NO)c3c2)cc1NS(=O)(=O)c1ccc(F)cc1F`, for which the growth was -50.3% (active).

Turning to `O=C(NCc1ccccc1)C(Cl)Cl`, the growth is 108% (inactive).

For `C=C(C)[C@@H]1CC[C@]2(COCCCN)CC[C@]3(C)[C@H](CC[C@@H]4[C@@](C)(CCCNCCCN)[C@H](C(=C)C)CC[C@]43C)[C@@H]12`, the growth was -31.7% [100 µM] (active).

`C=C(C)[C@@H]1CC[C@]2(C(=O)N3CCN(C)CC3)CC[C@]3(C)[C@H](CC[C@@H]4[C@@]5(C)C/C(=C/c6ccncc6)[C@H](O)C(C)(C)[C@@H]5CC[C@]43C)[C@@H]12`: the growth was -79.3% [100 µM] (active).

`COc1cc2c(c(OC)c1OC)-c1ccc(NNC(N)=S)c(=O)cc1[C@@H](NC(C)=O)CC2`: the growth was 2.28% (active).

With `O=C(Oc1ccc(Cl)cc1[N+](=O)[O-])Oc1ccc(Cl)cc1[N+](=O)[O-]`, the growth is 113% (inactive).

Take `COCc1nc2ccccc2[nH]1`: the growth was 99.9% (inactive).

Regarding `CCOC(=O)n1cc(C2=C(c3ccc(OC)c(OC)c3)COC2=O)c2ccccc21`, the growth was 4.07% (active).

With `CC(=O)Nc1ccc2nc3ccc(NC(C)=O)cc3[n+](-c3ccccc3)c2c1`, the growth was 95.6% (inactive).

`C=C(C)[C@@H]1CC[C@]2(C(N)=O)CC[C@]3(C)[C@H](CC[C@@H]4[C@@]5(C)C/C(=C/c6cccnc6)[C@H](O)C(C)(C)[C@@H]5CC[C@]43C)[C@@H]12`: the growth was 7.1% [100 µM] (active).

Regarding `CC(C)(C)OC(=O)N1C=C/C(=C\Cn2cc(-c3ccccc3)nn2)CC1`, the growth was 74.1% (inactive).

In the case of `COc1ccc2c(c1)c(-c1noc(C(=O)c3cn(C)c4ncc(Br)cc34)n1)cn2C`, the growth was 50.3% (inactive).

Consider `COc1cccc(-c2[nH]c(=S)ncc2C(=O)c2ccccc2)c1`, for which the growth was 61.3% (inactive).

On to `COc1cc(C)cc2oc3oc(=N)c(C(=O)c4ccccc4)cc3c(=O)c12`, for which the growth was 93.9% (inactive).

On to `COc1cc(/C=C/C(=O)/C=C/c2ccc(-n3ccnc3C)cc2)ccc1O`, for which the growth is 90.6% (inactive).

The values are drawn from PubChem BioAssay (NCI).
